From PubChem BioAssay
Sampled rows, rich in hits. Any-hit rate of the full collection: about 2.4%.
WRN helicase inh-1 – WRN helicase (human) inhibition | 360,000 tested, 0.46% active | AID 651768 | Potency, µM (doses to about 114 µM), for inactives: at the highest dose activity change, negative = inhibition, actives largely listed as inhibitors | WRN helicase unwinding, fluorescent forked duplex, kinetic; note: % is set by controls: 0 for no effect and ±100 for the full control effect; nearly all actives have a fitted effect of over 55% in size
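Kinetic red-fluorescence monitoring (525/598 nm) tracks WRN helicase activity after 100 nM fluorophore-quencher forked duplex and 2 mM ATP are added to 20 nM enzyme pretreated 15 min at room temperature with compound.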
FEN1 inh-1 – human FEN1 inhibition. Recombinant FEN1 flap cleavage, fluorescence, 15 min. 390,000 tested, 0.35% active. P39748. AID 588795. Potency, µM (highest dose often 114 µM), inactives show top-dose activity change, negative = inhibition, most hits filed as inhibitors; note: % is set by controls: 0 for no effect and ±100 for the full control effect; nearly all actives have a fitted effect of over 65% in size
Target sequence (P39748 whole entry, looked up): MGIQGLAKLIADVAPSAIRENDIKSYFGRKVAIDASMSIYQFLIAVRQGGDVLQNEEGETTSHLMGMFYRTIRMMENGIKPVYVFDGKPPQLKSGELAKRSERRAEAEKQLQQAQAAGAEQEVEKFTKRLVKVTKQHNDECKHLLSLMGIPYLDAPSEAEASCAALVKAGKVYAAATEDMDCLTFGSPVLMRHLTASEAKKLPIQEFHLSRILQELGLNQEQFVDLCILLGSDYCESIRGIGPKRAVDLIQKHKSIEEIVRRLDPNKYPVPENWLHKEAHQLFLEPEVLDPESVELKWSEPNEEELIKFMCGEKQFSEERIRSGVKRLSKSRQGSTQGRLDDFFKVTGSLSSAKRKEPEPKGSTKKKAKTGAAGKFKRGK
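Enzyme 10 nM, 15 min RT preincubation with compound; start with substrate 50 nM final; reads at 0 and 15 min; qHTS titration, four-parameter Hill fit.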
POLI inh – DNA polymerase iota (human) inhibition. Pol iota fluorescent replication assay, 10 min. Potency, µM (doses to about 115 µM), inactives show at the highest dose activity, negative = inhibition, usual class: inhibitors. 390,000 tested, 1% active. AID 588590
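Pol iota at 10 nM preincubated 15 min with compounds at room temperature; reaction started with fluorescent substrate, 50 nM final. Fluorescence read kinetically at 0 and 10 min; buffer-only wells as negative control.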
Pol kappa inh-1 – DNA polymerase kappa (human) inhibition. Q9UBT6. purified Pol kappa, fluorescent DNA synthesis assay, 10 min. Potency, µM (highest dose often 107 µM), for the others: at the top dose activity, negative = inhibition, most hits filed as inhibitors. 400,000 tested, 0.53% active. AID 588579; note: % is set by controls: 0 for no effect and ±100 for the full control effect
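Pol kappa 10 nM + cpd, 15 min RT; start w/ substrate 50 nM final; fluorescence kinetic read, 0 and 10 min. Neg ctrl: buffer, no enzyme.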
Pol eta inh-1 – DNA polymerase eta (human) inhibition | Q9Y253 | recombinant Pol eta, fluorescent DNA replication assay | Potency, µM (highest dose often 114 µM), inactives show at the highest dose activity change, negative = inhibition, hits mostly inhibitors | 390,000 tested, 1.2% active | AID 588591; note: % is set by controls: 0 for no effect and ±100 for the full control effect
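Pol eta at 10 nM preincubated with compounds 15 min at room temperature; reaction started with fluorescent substrate (50 nM final) and read kinetically at 0 and 10 min.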
Pol beta inh – DNA polymerase beta (human) inhibition; P06746; Pol beta primer extension/strand displacement, fluorescence kinetic; Potency, µM (highest dose often 114 µM), for the others: top-dose activity change, negative = inhibition, hits mostly inhibitors; 340,000 tested, 1.3% active; AID 485314; note: % is set by controls: 0 for no effect and ±100 for the full control effect
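Human Pol beta at 10 nM; strand-displacement substrate 50 nM final. Compound exposure 15 min at room temperature before start, reaction 10 min at room temperature.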
TbPGK inh – TbPGK inhibition, hit validation; TbPGK coupled GAPDH assay, Kinase-Glo luminescence; Potency, µM (top dose mostly 57.5 µM), without a hit: at the highest dose activity change, negative = inhibition, usual class: inhibitors; shares compounds with Pol kappa inh-1; 500 tested, 79% active; note: % is set by controls: 0 for no effect and ±100 for the full control effect; nearly all actives have a fitted effect of over 65% in size
Pol iota confirm – Human Pol iota inhibitor confirmatory assay | shares compounds with Pol kappa inh-1 | Pol iota primer extension, TAMRA/BHQ fluorescence | Potency, µM, usual class: inhibitors | 1,500 tested, 77% active | AID 720496
Pol kappa inh-2 – Pol kappa (human) inhibition, cherry-pick confirmation; shares compounds with Pol eta inh-1; purified Pol-kappa, fluorescent strand-displacement substrate; Potency, µM, usual class: inhibitors; 920 tested, 76% active; AID 720501
Pol eta inh-2 – confirmation of human DNA polymerase eta inhibitors | shares compounds with Pol eta inh-1 | Pol eta primer extension, TAMRA/BHQ fluorescence, 10 min | Potency, µM, usual class: inhibitors | 2,600 tested, 64% active
FEN1 inh-2 – FEN1 inhibition, cherry-pick retest | Potency, µM, usual class: inhibitors | AID 720498 | shares compounds with FEN1 inh-1 | FEN1 flap cleavage, TAMRA/BHQ2 fluorogenic DNA substrate | 880 tested, 79% active; note: nearly all actives have a fitted effect of over 60% in size
WRN helicase inh-2 – confirmation of human WRN helicase inhibitors | shares compounds with WRN helicase inh-1 | WRN helicase DNA unwinding, fluorescence kinetic | Potency, µM (titrated, usually from 57.1 µM), for the others: top-dose activity, negative = inhibition, usual class: inhibitors | 610 tested, 63% active; note: nearly all actives have a fitted effect of over 65% in size
TO displacement – DNA binding via thiazole orange displacement; Potency, µM (top dose mostly 57.1 µM), without a hit: at the top dose activity change, negative = inhibition, actives largely listed as inhibitors; thiazole orange DNA binding displacement, fluorescence; shares compounds with WRN helicase inh-1; 610 tested, 10% active;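 note: drop in dye fluorescence marks compound binding to DNA; % is set by controls: 0 for no effect and ±100 for the full control effect; nearly all actives have a fitted effect of over 60% in size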
BLM helicase inh – BLM helicase inhibition, WRN selectivity check; shares compounds with WRN helicase inh-1; Recombinant BLM helicase DNA unwinding, red fluorescence; Potency, µM (highest dose often 57.1 µM), without a hit: at the top dose activity change, negative = inhibition, hits mostly inhibitors; 610 tested, 60% active; note: nearly all actives have a fitted effect of over 60% in size
Starred values were filed as active, the others as inactive; i = inactive; ? = inconclusive; · = no result shown; [ ] = remark or other dose. Calls come from the whole dose curve; as a rule, active = well fitted curve in the direction sought with a large enough effect; inconclusive = small, poorly fitted or top-dose-only effect, or another doubt; inactive = no such curve, though single readings can be large; an effect the other way counts as inactive or inconclusive. Potency is the fitted concentration of half-maximal effect.

SMILES | WRN helicase inh-1 | FEN1 inh-1 | POLI inh | Pol kappa inh-1 | Pol eta inh-1 | Pol beta inh | Pol iota confirm | Pol eta inh-2 | FEN1 inh-2 | WRN helicase inh-2 | TO displacement | BLM helicase inh | others
O=C(O)Cc1c[nH]c2cccc(O)c12 | ? | 50µM* | ? | 22µM* | 8.9µM* | 18µM* | 19* | 7.6* | 48* | · | · | ·
Cc1cccc(N2NC(=O)/C(=C/c3ccc(-c4ccc(Cl)c(C(=O)O)c4)o3)C2=O)c1 | 40µM* | ? | 3.5µM* | 35µM* | 6.3µM* | 25µM* | 34* | 17* | · | 9.6µM* | ? | 9.6µM*
Cc1nc(NC(=O)c2ccc(Br)o2)ccc1Br | 5% | -17% | 8% | 3% | 5% | 0% | · | · | · | · | · | ·
CC1=NOC(=O)/C1=C\c1ccc(-c2ccccc2Br)o1 | 56µM* | 40µM* | ? | ? | 20µM* | 22µM* | 75* | 48* | · | · | · | ·
N/C(=N\OC(=O)c1ccc2ccccc2c1)c1ccccn1 | -2% | -4% | 11% | 5% | -13% | 1% | · | · | · | · | · | · | TbPGK inh=?
O=C(Nc1cc2c(oc1=O)CCCC2=O)c1ccc(Cl)cc1 | 13µM* | 56µM* | -98% | 18µM* | 11µM* | 3.5µM* | 15* | 8.5* | · | 19µM* | 0% | 7.6µM*
N#C/C(=C\c1ccc(OCc2ccc(Cl)cc2)cc1)C(=O)Nc1cccc(C(=O)O)c1 | ? | ? | ? | -8% | ? | 32µM* | 42* | 76* | 67* | · | · | ·
O=C(O)c1[nH]c2ccccc2c1C(c1cc(Cl)cc([N+](=O)[O-])c1O)c1c(C(=O)O)[nH]c2ccccc12 | 45µM* | 79µM* | 18µM* | 50µM* | 20µM* | 35µM* | 75* | 27* | · | 22µM* | -11% | ?
O=C1C(Cl)=C(NC(=O)c2ccccc2)C(=O)C(Cl)=C1NC(=O)c1ccccc1 | 20µM* | 79µM* | 1.6µM* | -12% | -10% | -12% | 24* | 85* | · | -19% | 22µM* | -26%
CN(C)/C=C1\SC(=S)N(c2ccc(Br)cc2)C1=O | ? | ? | 40µM* | ? | ? | ? | 19* | 76* | 34* | 24µM* | 3% | 22µM*
COc1cc2c(cc1NC(=O)CSc1nc3ccccc3[nH]1)oc1ccccc12 | ? | -7% | 45µM* | ? | 50µM* | 5% | 42* | 43* | · | -23% | 25% | ?
COc1ccc2c(c1OC)C(Cc1ccccc1)N1CCc3cc4c(cc3C1C2)OCO4 (stereo not drawn) | · | · | · | -11%[19.4 µM] | · | · | · | · | · | · | · | ·
c1ccc(Nc2nc(-c3ccccc3)c(-c3ccccc3)s2)cc1 | · | -9% | 17% | 3% | · | · | · | · | · | · | · | ·
O=C(O)c1ccc2nc(-c3cc4cccc(O)c4oc3=O)[nH]c2c1 | · | 28µM* | ? | ? | · | 8.9µM* | 24* | 21* | 43* | 11µM* | 19µM* | 3µM* | Pol kappa inh-2=27*
CC(=O)COc1ccc2oc(=O)cc(-c3cc4ccccc4o3)c2c1 | 4% | ? | -5% | -2% | -20% | 10% | · | · | · | · | · | ·
O=C(CSc1nc2ccccc2n1CCc1ccccc1)c1ccc(O)c(O)c1 | 7.9µM* | 56µM* | 2.8µM* | ? | 3.2µM* | 0.5µM* | 3* | 3* | 67* | 6.8µM* | 17µM* | 1.5µM* | TbPGK inh=1.5µM*
O=C(CSc1nc2ccccc2c(=O)n1Cc1ccco1)NCc1ccccc1 | -5%[57.1 µM] | -10% | -9% | -3% | 12% | · | · | · | · | · | · | ·
NOCc1ccccc1 | · | · | · | 10%[60.1 µM] | · | · | · | · | · | · | · | ·
Cc1nnc(NC(=O)CSc2nnc3c(n2)[nH]c2ccccc23)s1 | · | -15% | -22% | -7% | 11% | 14% | · | · | · | · | · | ·
NC(=S)n1[nH]c(-c2ccc([N+](=O)[O-])cc2)c(N=Nc2cccc([N+](=O)[O-])c2)c1=O | ? | 45µM* | ? | ? | 28µM* | 0% | 67* | 48* | 43* | · | · | · | TbPGK inh=13µM*
COc1ccc(/C=C2\SC(=S)N(NS(=O)(=O)c3ccccc3)C2=O)c(OC)c1 | -8%[11.6 µM] | -25% | -1% | 3% | ? | -22% | · | · | · | · | · | ·
N=c1c(C(=O)NCc2ccco2)cc2c(=O)n3ccccc3nc2n1CC1CCCO1 (stereo not drawn) | -27% | -17% | ? | -8% | ? | · | · | · | · | · | · | ·
CCOCCCn1c(=N)c(C(=O)NCc2ccco2)cc2c(=O)n3ccccc3nc21 | · | -16% | 26% | -23% | -10% | -28% | · | · | · | · | · | ·
COc1cc(C=NNc2ccc(S(=O)(=O)Nc3ccccc3C(=O)O)cc2[N+](=O)[O-])ccc1O | 79µM* | 45µM* | ? | -27% | 50µM* | · | 75* | 19* | 60* | 24µM* | 24µM* | 27µM*
CCN(CC)CCCNc1nc2ccccc2c2[nH]c3ccc(OC)cc3c12 | 25µM* | 3.5µM* | 18µM* | 18µM* | 10µM* | · | 3* | 30* | 2.7* | 6.8µM* | ? | ? | Pol kappa inh-2=3.4*
